Laboratory results from PubChem BioAssay (NCI).
This is part of a sample that, as a whole, favours compounds with a hit. Of some 79,000 tested, about 15% had one in any assay. Unmarked numbers belong to inactive results. Active and inactive are the calls of the source. No stated cut-off is given here; in the data, active means growth inhibition above about 70%; inactive means the rest.

Assay: NCI Yeast Anticancer Drug Screen. Data for the mlh1 rad18 strain (AID 175)
Details: S. cerevisiae mlh1 rad18 strain growth inhibition, active compounds read high
Protocol: Growth inhibition of yeast strains with defined genetic alterations is measured as a screen for potential anti-cancer activity. Selected strains with alterations in DNA damage repair or cell cycle control were exposed to compounds and growth inhibition was measured relative to vehicle treated controls. The strain used in this assay is mlh1 rad18

[1] = at 5.0 µM (retest, dose inferred, filed as 0.5)
[2] = at 50.0 µM (retest, dose inferred, filed as 5.0)

SMILES	growth inhibition [1]	growth inhibition [2]	growth inhibition (at 50.0 µM)
CN(C)CCC(=O)[C@@]1(O)CC[C@H]2[C@@H]3CC=C4C[C@@H](O)CC[C@]4(C)[C@H]3CC[C@@]21C	16%	68%	65.5%
CCN1C(Cl)=NS(=O)(=O)c2ccccc21	25%	46%	21.2%
CC(C)C(Sc1nc(-c2ccccc2)c(-c2ccccc2)[nH]1)C(=O)NN (configuration not stated)	-11%	96% (active)	89.4% (active)
CN(C)/C=C(\C(=O)c1ccccc1)n1nc(-c2ccccc2)cc1-c1ccccc1	16%	54%	81.3% (active)
O=C1C(=O)N(c2ccccc2)N=C1N=Nc1ccccc1	14%	77% (active)	56%
c1ccc2c(c1)CCN2CCc1c[nH]c2ccccc12	-14%	21%	88.5% (active)
COC(=O)CSc1n[nH]c(-c2ccc(O)c([N+](=O)[O-])c2)n1	30%	57%	57.4%
Cc1c(C(=O)N(CCO)CCO)[n+](=O)c2ccccc2n1[O-]	31%	13%	65.7%
CCCCCC/C=C\C=O	0%	5%	51.4%
CC(C)C(Cl)CC/C(CBr)=C(\Cl)CCl (configuration not stated)	28%	97% (active)	18.9%
OC(c1ccccc1)(c1ccccc1)c1ccc[cH-]1.OC(c1ccccc1)(c1ccccc1)c1ccc[cH-]1.[Fe+2]	1%	-3%	35.4%
O=C(N/C(=C\c1ccc2c(c1)OCO2)c1nc2ccccc2s1)c1ccccc1	18%	97% (active)	97.5% (active)
O=C1c2ccccc2C(=O)N1CCn1ccc(NC(c2ccccc2)(c2ccccc2)c2ccccc2)nc1=O	44%	44%	65.3%
C=C(CC)C[C@@H]1C[C@]2(C(=O)OC)c3[nH]c4ccccc4c3CCN2C1=O	0%	96% (active)	82.5% (active)
